This passage reports Potency, caspase-3 activation and max response results from PubChem BioAssay (NCATS).

Test [1] addresses Cytochrome P450 1A2 (Homo sapiens) (UniProt P05177). In words: p450-cyp1a2 (AID 410; calls by dose curve; further: potency means the concentration at half of the fitted maximal effect). Summed up:
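Luminescent readout of luciferin formed from Luciferin-ME by human CYP1A2; data normalized against complete inhibition by 57 uM furafylline. Enzyme 20nM, substrate 100uM at Km, 100mM KPO4 buffer, 60 min reaction at room temperature.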

Test [2] addresses Cytochrome P450 2C9 (Homo sapiens) (UniProt P11712). In words: qHTS Assay for Inhibitors and Substrates of Cytochrome P450 2C9 (AID 883). Further: nearly all actives have a fitted effect of over 60% in size. Further: potency means the concentration at half of the fitted maximal effect. Summed up: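 A luminogenic readout tracked human CYP2C9 (10nM) converting deoxyluciferin (100uM, at KM) in 25mM KPO4 during 60 min at 37C with regenerated NADPH. Values normalized to 57uM sulphaphenazole as complete inhibition.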
Test [3] has as its target Cytochrome P450 3A4 (Homo sapiens) (UniProt P08684). In words: qHTS Assay for Activators of Cytochrome P450 3A4 (AID 885). Further: nearly all actives have a fitted effect of over 65% in size. Summed up: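 Quantitative HTS format: compounds preincubated with 20nM human CYP3A4 and Luciferin-PPXE substrate at KM, reaction started by NADPH regeneration, stopped after 60 min, luciferase luminescence read 20 min later.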
The target of test [4] is Cytochrome P450 2C19 (Homo sapiens) (UniProt P33261). In words: qHTS Assay for Inhibitors and Substrates of Cytochrome P450 2C19 (AID 899). Further: nearly all actives have a fitted effect of over 60% in size. Further: potency means the concentration at half of the fitted maximal effect. Summed up: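 NADPH-dependent conversion of Luciferin-H EGE (10uM, at KM) by 5nM enzyme in 50mM KPO4, 60 min at 37C following 10 min compound preincubation. Stopped with luciferin detection buffer; luminescence read after 20 min.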
The target in test [5] is Mitogen-activated protein kinase 10 (Mus musculus) (UniProt Q61831). In words: JNK3 AlphaScreen Assay (AID 530; active means well fitted curve in either direction with a large enough effect, not every such curve was filed as active;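 further: kinase came from lysate of stimulated human HepG2 cells; signal reports phosphorylation of biotinylated GST-cJun 1-79 at Ser73 with 10 µM ATP; on the % scale 0 is the no-effect control and ±100 the full control effect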). Put shortly:
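Inhibitors reduce antibody binding to phosphorylated biotin-cJun, lowering AlphaScreen luminescence. Lysates from HepG2 cells pre-activated by IL-1beta plus TNF-alpha supplied JNK3; compounds were titrated.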

The target in test [6] is 3',5'-cyclic-AMP phosphodiesterase 4B (Homo sapiens) (UniProt Q07343). In words: qHTS Assay for Inhibitors of PDE-IV (AID 607; active means well fitted activation curve with a large enough effect in the main read-out, with a control signal flat, not every such curve was filed as active; further: % of control where 0% means no effect). Put shortly:
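Live HEK293 cells with a modified cyclic nucleotide-gated (CNG) channel report intracellular cAMP via membrane-potential dye fluorescence (ex 535/em 590 nm). Endogenous PDE-IV was targeted. Compounds were tested at up to 22.9 uM final; RO 20-1724 100 uM served as control.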

The target in test [7] is Cytochrome P450 2D6 (Homo sapiens) (UniProt P10635). In words: qHTS Assay for Inhibitors and Substrates of Cytochrome P450 2D6 (AID 891).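 Further: luciferin methyl ether substrate demethylated by CYP2D6 with NADPH regeneration; on the % scale 0 is the no-effect control and ±100 the full control effect; nearly all actives have a fitted effect of over 60% in size.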 Put shortly:
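Human CYP2D6 (5 nM) with 30 uM Luciferin-ME EGE (at Km) in 100 mM KPO4, compound preincubated 10 min, then NADPH regeneration system for 60 min at room temperature. Luciferin read by luminescence; normalized to 1.43 uM quinidine.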

Test [8] addresses Cytochrome P450 3A4 (Homo sapiens) (UniProt P08684). In words: qHTS Assay for Inhibitors and Substrates of Cytochrome P450 3A4 (AID 884). Further: nearly all actives have a fitted effect of over 50% in size. Further: potency means the concentration at half of the fitted maximal effect. Put shortly:
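20 nM human CYP3A4 with 25 uM Luciferin-PPXE (at KM) in 200 mM KPO4, preincubated 10 min with compound; NADPH regeneration started a 60 min RT reaction. Luciferin detected by luminescence, normalized to 57 uM ketoconazole as full inhibition.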

Test [9] in a line: Cell Viability - BJ (AID 421; calls by dose curve;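 further: potency means the concentration at half of the fitted maximal effect; cells exposed to compound for 40 hours at 37 °C before readout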). Particulars: BJ fibroblast viability, qHTS. Put shortly:
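Quantitative HTS: ATP depletion in BJ cells after 40 hr compound exposure in complete culture medium, detected with CellTiter-Glo; AC50 from standard Hill fits.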

The nature of test [10]: Cell Viability - Jurkat (AID 426;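 active means dose-dependent loss of cell ATP signal giving a full or clear fitted curve, ranked by lower potency value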; further: potency means the concentration at half of the fitted maximal effect). As to conditions: qHTS. Put shortly:
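qHTS, 1536-well; Jurkat E6-1, 5000 cells/well, complete medium; cpd 40 hr, 37 °C; CellTiter-Glo 20 min RT; luminescence. AC50 by Hill fit.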

A short description of test [11]: Cell Viability - Hek293 (AID 427;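 active means compounds whose dose-response curve shows a full or clear partial loss of cell viability, called from curve shape rather than a numeric limit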;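 further: potency means the concentration at half of the fitted maximal effect; cells exposed to compound for 40 hours at 37 °C before reading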). Particulars: qHTS. Summed up:
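AC50 values derive from Hill-modelled concentration-response of ATP-based luminescence, normalized between DMSO-only and 100 uM tamoxifen controls. Cells were exposed in complete culture medium for 40 hr at 37 °C before detection.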

Test [12] is described as follows: Cell Viability - SK-N-SH (AID 435; calls by dose curve;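 further: potency means the concentration at half of the fitted maximal effect; compound exposure lasted 40 h at 37 °C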). As to conditions: SK-N-SH neuroblastoma cell viability qHTS. Put shortly:
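SK-N-SH neuroblastoma cells (1500/well) treated 40 h at 37 °C in complete medium; viability read as cellular ATP by CellTiter-Glo luminescence. Normalized to DMSO and 100 uM tamoxifen; AC50 from Hill fits of qHTS concentration-response.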

Test [13] in a line: Cell Viability - N2a (AID 540).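 Further: plate controls were DMSO alone for no effect and tamoxifen control for full effect; nearly all actives have a fitted effect of over 45% in size.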 As to conditions: N2a mouse neuroblastoma cell viability; activity change, negative = cytotoxicity: at 92.2 µM (top of the series). Summed up: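 Luminescent ATP signal (CellTiter-Glo, 20 min at room temperature) served as the viability read-out after N2a cells were treated with compounds for 40 hours at 37 °C. Concentration-response data were fitted to the Hill equation for AC50.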

Test [14] in a line: Cell Viability - H-4-II-E (AID 543). Further: on the % scale 0 is the no-effect control and ±100 the full control effect; nearly all actives have a fitted effect of over 35% in size. Summed up: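 Luminescent ATP signal (CellTiter-Glo) served as the viability read-out, with cytotoxicity seen as a concentration-dependent ATP drop. Cells were treated for 40 hours in complete medium. AC50 values derive from Hill-equation modelling.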
A short description of test [15]: Cell Viability - SH-SY5Y (AID 544). Further: nearly all actives have a fitted effect of over 55% in size. Particulars: SH-SY5Y neuroblastoma cell viability; viability change, negative = cytotoxic: at 92.2 µM (top of the series). Summed up: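 Luminescent ATP read-out (CellTiter-Glo) measures loss of viable SH-SY5Y neuroblastoma cells after 40 hr compound exposure at 37 °C. AC50 values derive from standard Hill modelling of qHTS concentration-response data.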

The nature of test [16]: Cell Viability - Renal Proximal Tubule (AID 545). Further: nearly all actives have a fitted effect of over 40% in size. As to conditions: renal proximal tubule cells viability, primary cells of rat origin; activity change, negative = cytotoxicity: at 91.7 µM (top of the series). Summed up:
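Rat renal proximal tubule primary cells, 1000/well, exposed to compounds for 40 hr at 37 °C in complete medium; cellular ATP read by CellTiter-Glo luminescence. AC50 from concentration-response fitted with standard Hill equation.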

Test [17] in a line: Cellular Toxicity (caspase-3) HepG2 (AID 654).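 Further: cells exposed to compound for 16 hours before reading; 0% = DMSO alone and 100% = caspase signal from 100 µM tamoxifen.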 Summed up:
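Cells plated 5 hr at 37 °C, compound added, incubated 16 hr at 37 °C. Caspase-Glo 3/7 reagent followed, 20 min at room temperature, then luminescence read. Activation scored as signal increase; AC50 from Hill fit.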

Test [18] is described as follows: Cellular Toxicity (caspase-3) Hek293 (AID 664).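 Further: cells exposed to compound for 16 h at 37 °C before readout.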 Particulars: HEK293 caspase-3 activation, DMSO = 0%, 100 µM tamoxifen = 100%; at 92.2 µM (top of the series). Put shortly: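 Cells plated, 5 hr at 37 °C; compounds added; 16 hr at 37 °C; Caspase-Glo 3/7 reagent, 20 min RT; luminescence read. Activation expressed relative to DMSO and 100 uM tamoxifen, AC50 by Hill model.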

Test [19] is described as follows: Cellular Toxicity (caspase-3) N2a (AID 665).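 Further: compound exposure lasted 16 h at 37 °C before readout.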 Particulars: Potency: caspase-3 activation. Summed up:
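N2a cells, 1500/well, 5 h settle at 37 °C; cpd 16 h, 37 °C; Caspase-Glo 3/7, 1 h RT; luminescence. Norm: DMSO = 0, 10 uM staurosporine = 100%. AC50, Hill fit.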

Test [20] concerns the target Peroxisome proliferator-activated receptor alpha (Homo sapiens) (UniProt Q07869). In words: qHTS assay for small molecule agonists of the peroxisome proliferator-activated receptor alpha (PPARalpha) signaling pathway (AID 651778). Further: % of control where 0% means no effect. Particulars: PathHunter PPARalpha complementation, chemiluminescence, 6 h; max response: active compounds read high. Put shortly:
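Cells plated at 2,000/well and held overnight at 37 C, 5% CO2, then compound added by pin tool for 6 hr; after PathHunter detection reagent and 60 min at room temperature, chemiluminescence from enzyme complementation was read.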

Values without a mark were called inactive. Results filed as inconclusive are left out. The source made the active and inactive calls. Unless noted, the call rests on the fitted dose curve; in most records, active means well fitted curve in the direction sought with a large enough effect; inconclusive means small, poorly fitted or top-dose-only effect, or another doubt; inactive means no such curve, though single readings can be large; an effect the other way counts as inactive or inconclusive.

Sequence of Cytochrome P450 2C9 (Homo sapiens) (P11712 whole entry, looked up): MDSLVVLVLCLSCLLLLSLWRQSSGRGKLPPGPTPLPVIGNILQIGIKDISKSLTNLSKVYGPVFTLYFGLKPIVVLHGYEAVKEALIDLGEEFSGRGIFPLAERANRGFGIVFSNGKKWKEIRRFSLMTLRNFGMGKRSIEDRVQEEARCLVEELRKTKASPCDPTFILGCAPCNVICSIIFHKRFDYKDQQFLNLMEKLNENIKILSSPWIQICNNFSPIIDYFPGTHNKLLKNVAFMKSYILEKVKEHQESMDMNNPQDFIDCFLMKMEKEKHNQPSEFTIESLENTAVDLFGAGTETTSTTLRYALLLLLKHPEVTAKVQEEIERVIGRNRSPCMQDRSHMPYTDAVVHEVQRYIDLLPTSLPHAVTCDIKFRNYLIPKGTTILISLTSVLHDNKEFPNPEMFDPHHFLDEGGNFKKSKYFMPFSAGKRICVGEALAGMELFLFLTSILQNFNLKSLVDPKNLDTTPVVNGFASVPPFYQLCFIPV
Sequence of Cytochrome P450 1A2 (Homo sapiens) (P05177 whole entry, looked up): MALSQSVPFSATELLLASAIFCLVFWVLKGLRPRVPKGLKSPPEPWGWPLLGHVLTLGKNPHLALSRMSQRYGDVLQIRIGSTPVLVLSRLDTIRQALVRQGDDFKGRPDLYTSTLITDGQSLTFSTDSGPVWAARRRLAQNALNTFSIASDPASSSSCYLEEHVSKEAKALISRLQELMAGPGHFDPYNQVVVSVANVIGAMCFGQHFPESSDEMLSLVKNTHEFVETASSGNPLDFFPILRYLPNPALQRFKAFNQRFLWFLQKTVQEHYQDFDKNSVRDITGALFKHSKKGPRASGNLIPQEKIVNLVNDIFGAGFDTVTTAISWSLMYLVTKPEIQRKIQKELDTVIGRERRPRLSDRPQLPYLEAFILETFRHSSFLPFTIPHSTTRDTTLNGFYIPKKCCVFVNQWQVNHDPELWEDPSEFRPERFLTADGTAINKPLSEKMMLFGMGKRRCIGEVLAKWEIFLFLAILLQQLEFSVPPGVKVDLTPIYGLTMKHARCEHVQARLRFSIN
Sequence of Cytochrome P450 3A4 (Homo sapiens) (P08684 whole entry, looked up): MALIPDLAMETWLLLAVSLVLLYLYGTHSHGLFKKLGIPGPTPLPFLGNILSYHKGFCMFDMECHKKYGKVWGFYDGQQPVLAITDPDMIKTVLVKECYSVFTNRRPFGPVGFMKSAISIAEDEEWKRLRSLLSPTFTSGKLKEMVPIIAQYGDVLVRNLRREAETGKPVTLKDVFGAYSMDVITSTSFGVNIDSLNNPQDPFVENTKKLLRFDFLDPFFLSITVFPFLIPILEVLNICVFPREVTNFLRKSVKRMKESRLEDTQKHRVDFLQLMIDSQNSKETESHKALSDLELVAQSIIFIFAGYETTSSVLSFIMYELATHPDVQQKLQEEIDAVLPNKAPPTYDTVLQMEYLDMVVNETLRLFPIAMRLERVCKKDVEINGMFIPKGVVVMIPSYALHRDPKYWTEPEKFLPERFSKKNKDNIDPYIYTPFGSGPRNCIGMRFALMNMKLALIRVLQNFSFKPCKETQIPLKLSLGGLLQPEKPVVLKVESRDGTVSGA
Sequence of Cytochrome P450 2C19 (Homo sapiens) (P33261 whole entry, looked up): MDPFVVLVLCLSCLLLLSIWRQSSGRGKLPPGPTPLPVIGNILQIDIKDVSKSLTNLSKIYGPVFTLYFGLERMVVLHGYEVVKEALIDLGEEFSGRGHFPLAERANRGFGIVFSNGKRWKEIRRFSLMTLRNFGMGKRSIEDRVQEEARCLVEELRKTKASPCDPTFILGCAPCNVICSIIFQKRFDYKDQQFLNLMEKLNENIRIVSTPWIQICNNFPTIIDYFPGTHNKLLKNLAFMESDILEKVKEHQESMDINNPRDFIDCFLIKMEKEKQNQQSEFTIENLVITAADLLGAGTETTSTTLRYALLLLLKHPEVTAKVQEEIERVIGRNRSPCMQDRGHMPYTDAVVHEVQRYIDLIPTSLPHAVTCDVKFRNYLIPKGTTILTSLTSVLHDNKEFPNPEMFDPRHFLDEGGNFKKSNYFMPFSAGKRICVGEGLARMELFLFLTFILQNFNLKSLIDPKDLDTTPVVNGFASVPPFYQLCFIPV
Sequence of Peroxisome proliferator-activated receptor alpha (Homo sapiens) (Q07869 whole entry, looked up): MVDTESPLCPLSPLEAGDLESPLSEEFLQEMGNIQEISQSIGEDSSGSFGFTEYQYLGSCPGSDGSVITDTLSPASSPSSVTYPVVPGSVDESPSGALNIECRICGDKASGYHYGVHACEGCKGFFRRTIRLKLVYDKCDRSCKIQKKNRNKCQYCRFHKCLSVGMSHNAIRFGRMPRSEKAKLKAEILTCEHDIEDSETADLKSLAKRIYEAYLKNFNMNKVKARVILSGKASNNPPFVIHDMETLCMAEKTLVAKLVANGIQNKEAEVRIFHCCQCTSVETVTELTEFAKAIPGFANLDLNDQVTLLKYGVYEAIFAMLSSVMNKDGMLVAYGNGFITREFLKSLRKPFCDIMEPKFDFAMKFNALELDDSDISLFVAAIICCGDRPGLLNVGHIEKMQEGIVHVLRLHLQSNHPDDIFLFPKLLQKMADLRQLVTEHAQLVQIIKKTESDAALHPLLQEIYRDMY
Sequence of Cytochrome P450 2D6 (Homo sapiens) (P10635 whole entry, looked up): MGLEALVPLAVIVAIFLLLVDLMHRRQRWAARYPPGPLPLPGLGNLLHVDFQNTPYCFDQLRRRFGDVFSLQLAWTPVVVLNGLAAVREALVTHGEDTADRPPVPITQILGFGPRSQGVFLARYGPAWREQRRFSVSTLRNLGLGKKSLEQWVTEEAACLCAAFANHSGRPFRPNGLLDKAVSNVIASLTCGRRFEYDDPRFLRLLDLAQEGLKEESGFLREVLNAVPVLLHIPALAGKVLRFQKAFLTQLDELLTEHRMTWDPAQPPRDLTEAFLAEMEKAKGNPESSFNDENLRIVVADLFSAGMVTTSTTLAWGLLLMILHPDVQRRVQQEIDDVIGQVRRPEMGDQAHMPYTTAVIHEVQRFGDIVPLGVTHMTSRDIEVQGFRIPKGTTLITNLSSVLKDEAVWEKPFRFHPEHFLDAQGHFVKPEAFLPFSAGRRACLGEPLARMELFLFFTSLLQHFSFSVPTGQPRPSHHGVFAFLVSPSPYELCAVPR
Sequence of 3',5'-cyclic-AMP phosphodiesterase 4B (Homo sapiens) (Q07343 whole entry, looked up): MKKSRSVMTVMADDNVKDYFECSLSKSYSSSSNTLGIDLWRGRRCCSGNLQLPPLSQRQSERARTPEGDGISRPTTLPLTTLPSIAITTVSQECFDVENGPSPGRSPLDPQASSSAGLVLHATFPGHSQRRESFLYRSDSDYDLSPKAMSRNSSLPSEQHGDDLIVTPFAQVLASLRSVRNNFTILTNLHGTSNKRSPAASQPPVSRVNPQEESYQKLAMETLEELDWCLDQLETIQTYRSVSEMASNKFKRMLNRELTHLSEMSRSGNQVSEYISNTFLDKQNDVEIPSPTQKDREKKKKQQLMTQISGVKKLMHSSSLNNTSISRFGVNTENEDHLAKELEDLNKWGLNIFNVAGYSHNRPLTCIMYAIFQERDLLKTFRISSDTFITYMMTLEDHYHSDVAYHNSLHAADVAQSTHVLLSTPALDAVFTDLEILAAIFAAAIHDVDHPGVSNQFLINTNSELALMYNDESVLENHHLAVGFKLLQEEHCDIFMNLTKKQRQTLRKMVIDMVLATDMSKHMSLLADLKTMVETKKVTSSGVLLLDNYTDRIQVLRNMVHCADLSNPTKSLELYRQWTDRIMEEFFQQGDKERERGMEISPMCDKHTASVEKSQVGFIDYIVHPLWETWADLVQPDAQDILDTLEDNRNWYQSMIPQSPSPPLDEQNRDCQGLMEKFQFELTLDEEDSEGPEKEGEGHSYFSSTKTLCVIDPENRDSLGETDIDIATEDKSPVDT

In the case of `CCC/C=C(\CCC)C(NS(=O)(=O)c1ccc(C(F)(F)F)cc1)c1ccc(C(=O)OC)cc1` (centres undefined), the Potency entry in test [1] and in [3] was “inactive” each time. Besides, the values for the Potency in test [2] and in test [4] were 3.16 µM (active) and 2.51 µM (active), respectively.

As for `CCCC[C@@H]1C[C@H]1C(NC(=O)c1ccco1)c1ccccc1` (some centres undefined), the Potency in [1] is 2 µM (active); in test [4], 1.26 µM (active). Further, the Potency entry in test [5] and in test [3] was “inactive” in each case.

Take `CC(C)C[C@@H](CC(=O)N[C@@H](CCC(=O)O)CC(=O)O)NC(=O)[C@@H]1CNCC[C@H]1NC(=O)C[C@@H](NC(=O)C[C@H](Cc1c[nH]c2ccccc12)NC(=O)[C@@H]1CCCC[C@H]1N)C(C)C`: the Potency entry in test [1], in [6], in [2], in test [7] and in [4] was “inactive” in each case.

`CC(C)C[C@@H](CC(=O)N[C@@H](CCCN)CC(=O)N[C@@H]1CCCC[C@H]1C(=O)N[C@H](CC(=O)N[C@@H](CCC(=O)O)CC(=O)O)Cc1ccccc1)NC(=O)[C@@H]1CNCC[C@H]1N`: the Potency in test [1] was 25.1 µM (active). The Potency result in test [2], in test [7] and in [4] was “inactive” each time.

For the compound `CCC/C=C(\CCC)C(NS(=O)(=O)c1ccccc1)c1ccc(C(F)(F)F)cc1` (centres undefined), the Potency in test [1] is 12.6 µM (active); in test [8] it was 6.31 µM (active); in test [4], 7.94 µM (active). Further, the Potency entry in [3] is “inactive”.

Regarding `O=C(OCC(COC(=O)c1ccccc1)(COC(=O)c1ccccc1)COC(=O)c1ccccc1)c1ccccc1`, the Potency in test [9], in [10], in test [11] and in test [12] was more than 92 µM each time. The Potency entry in [5], in [13], in [14], in test [15], in [16] and in test [17] was “inactive” throughout. The Potency result in test [19] and in test [8] was “inactive” throughout. Besides, the caspase-3 activation in test [18] was 2.36%. The max response in test [20] was -8.1%.

As for `Cc1cccc(O)c1C`, the Potency in test [9], in test [10], in test [11] and in test [12] was more than 92 µM each time. The Potency entry in [5], in test [13], in test [14], in test [15], in [16] and in test [17] was “inactive” throughout. The Potency entry in [19] and in test [8] was “inactive” in each case. For the same compound, the caspase-3 activation in [18] was 0.349%. The max response in [20] is -2.92%.
